About 7,900 targets were measured; listed, in parts, are those with a hit and a random draw of the rest. About 0.6% of all pairs of compound and target were hits. Values without a mark were called inactive.
Legend:
Assay in all cases: log2 fold change, soluble protein after heating vs DMSO (PISA); higher = thermal stabilisation; K562 cells, 10 uM, 30 min; active = over 0.2 and 3.5 SD of the protein, either way, in both replicates (recomputed)
[1] = compound: CS(=O)(=O)c1ccc(-c2cnc(N)c(C(=O)Nc3ccccc3)n2)cc1
Method in brief: (§1)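 K562 cells at 2×10^6 cells/mL were given 10 μM compound for 30 min. Aliquots then went through 3 min of heating across 48°C-58°C, were pooled, and were extracted in PBS with 0.5% NP-40 at 4°C, and the supernatant after 21,000xg for 90 min was quantified by TMTpro 16plex LC-MS/MS with channel sums equalised. Thermal stability relative to control samples, from duplicates, is given as log2 fold change.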

[2] = compound: C[C@@H](Oc1cc(-c2cnn(C3CCNCC3)c2)cnc1N)c1c(Cl)ccc(F)c1Cl [crizotinib]
Method in brief: as §1

[3] = compound: C[C@@H]1COCCN1C2=NC(=NC(=C2)C3(CC3)S(=O)(=O)C)C4=C5C=CNC5=CC=C4
Method in brief: as §1

[4] = compound: C[C@H](C1=CC=C(C=C1)C(=O)NC2=C3C=CNC3=NC=C2)N
Method in brief: as §1

[5] = compound: C[C@H](Nc1ncnc2nc[nH]c12)c1cc2cccc(Cl)c2c(=O)n1-c1ccccc1 [duvelisib]
Method in brief: as §1

[6] = compound: Cc1cc(Nc2cc(CN3CCOCC3)c3nc(C)c(Cc4ccc(Cl)cc4F)n3n2)n[nH]1 [gandotinib]
Method in brief: as §1

[7] = compound: Cc1cc(Nc2cc(N3CCN(C)CC3)nc(Sc3ccc(NC(=O)C4CC4)cc3)n2)n[nH]1 [tozasertib]
Method in brief: as §1

[8] = compound: Cc1cc(SCc2sc(-c3ccc(C(F)(F)F)cc3)nc2C)ccc1OCC(=O)O
Method in brief: as §1

[9] = compound: Cc1ccc(-n2nc(C(C)(C)C)cc2NC(=O)Nc2ccc(OCCN3CCOCC3)c3ccccc23)cc1 [doramapimod]
Method in brief: as §1

[10] = compound: Cc1ccc(C(=O)N(CCCN)[C@@H](c2nc3cc(Cl)ccc3c(=O)n2Cc2ccccc2)C(C)C)cc1 [ispinesib]
Method in brief: as §1

[11] = compound: Cc1ccc(NC(=O)c2ccc(CN3CC[C@H](N(C)C)C3)c(C(F)(F)F)c2)cc1Nc1nccc(-c2cncnc2)n1 [bafetinib]
Method in brief: as §1

[12] = compound: Cc1cccc(CC(=O)N2CCc3c2ccc(-c2cn(C)c4ncnc(N)c24)c3F)n1
Method in brief: as §1

[13] = compound: Cc1cn(-c2cc(NC(=O)c3ccc(C)c(Nc4nccc(-c5cccnc5)n4)c3)cc(C(F)(F)F)c2)cn1 [nilotinib]
Method in brief: as §1

[14] = compound: Cc1nc(Nc2n[nH]c3c2CN(C(=O)N[C@H](CN(C)C)c2ccccc2)C3(C)C)c2sccc2n1
Method in brief: as §1

[15] = compound: Cc1nc(Nc2ncc(C(=O)Nc3c(C)cccc3Cl)s2)cc(N2CCN(CCO)CC2)n1 [dasatinib]
Method in brief: as §1

[16] = compound: Cc1ncc(-c2ccnc(Nc3ccc(S(C)(=O)=O)cc3)n2)n1C(C)C
Method in brief: as §1

[17] = compound: Cn1cc(-c2ccc3c(c2)CCN3C(=O)Cc2cccc(C(F)(F)F)c2)c2c(N)ncnc21
Method in brief: as §1

[18] = compound: Cn1cc(-c2ccc3nnc(C(F)(F)c4ccc5ncccc5c4)n3n2)cn1
Method in brief: as §1

[19] = compound: Cn1cncc1[C@@](N)(c1ccc(Cl)cc1)c1ccc2c(c1)c(-c1cccc(Cl)c1)cc(=O)n2C [tipifarnib]
Method in brief: as §1

[20] = compound: FC(F)(F)c1ccc(/C=C/c2nc(COc3ccc(CCCCn4ccnn4)cc3)co2)cc1 [mubritinib]
Method in brief: as §1

UniProt Q5T3F8, sequence (Q5T3F8 whole entry, looked up): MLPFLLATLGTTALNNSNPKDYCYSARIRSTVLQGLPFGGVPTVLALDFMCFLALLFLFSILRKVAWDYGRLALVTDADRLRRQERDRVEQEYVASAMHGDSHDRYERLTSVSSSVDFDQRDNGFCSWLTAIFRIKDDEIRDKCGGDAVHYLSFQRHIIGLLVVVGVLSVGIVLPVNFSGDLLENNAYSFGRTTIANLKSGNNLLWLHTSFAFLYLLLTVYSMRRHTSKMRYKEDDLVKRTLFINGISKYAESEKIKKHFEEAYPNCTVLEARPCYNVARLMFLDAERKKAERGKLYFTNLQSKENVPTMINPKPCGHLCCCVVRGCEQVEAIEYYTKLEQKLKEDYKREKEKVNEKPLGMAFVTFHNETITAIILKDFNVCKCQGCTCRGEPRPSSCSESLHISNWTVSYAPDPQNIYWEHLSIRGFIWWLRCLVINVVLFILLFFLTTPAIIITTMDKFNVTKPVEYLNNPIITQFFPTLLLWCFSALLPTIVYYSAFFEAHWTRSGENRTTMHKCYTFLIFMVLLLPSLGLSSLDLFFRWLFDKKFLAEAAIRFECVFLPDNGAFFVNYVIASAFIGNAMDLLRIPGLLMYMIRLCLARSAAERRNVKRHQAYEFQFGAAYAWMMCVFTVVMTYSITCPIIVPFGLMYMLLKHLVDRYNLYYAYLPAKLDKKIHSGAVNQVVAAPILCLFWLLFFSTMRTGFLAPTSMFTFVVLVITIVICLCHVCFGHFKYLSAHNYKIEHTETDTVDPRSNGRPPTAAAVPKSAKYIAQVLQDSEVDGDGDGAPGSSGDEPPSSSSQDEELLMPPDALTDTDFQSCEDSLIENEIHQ
UniProt O15213, sequence (O15213 whole entry, looked up): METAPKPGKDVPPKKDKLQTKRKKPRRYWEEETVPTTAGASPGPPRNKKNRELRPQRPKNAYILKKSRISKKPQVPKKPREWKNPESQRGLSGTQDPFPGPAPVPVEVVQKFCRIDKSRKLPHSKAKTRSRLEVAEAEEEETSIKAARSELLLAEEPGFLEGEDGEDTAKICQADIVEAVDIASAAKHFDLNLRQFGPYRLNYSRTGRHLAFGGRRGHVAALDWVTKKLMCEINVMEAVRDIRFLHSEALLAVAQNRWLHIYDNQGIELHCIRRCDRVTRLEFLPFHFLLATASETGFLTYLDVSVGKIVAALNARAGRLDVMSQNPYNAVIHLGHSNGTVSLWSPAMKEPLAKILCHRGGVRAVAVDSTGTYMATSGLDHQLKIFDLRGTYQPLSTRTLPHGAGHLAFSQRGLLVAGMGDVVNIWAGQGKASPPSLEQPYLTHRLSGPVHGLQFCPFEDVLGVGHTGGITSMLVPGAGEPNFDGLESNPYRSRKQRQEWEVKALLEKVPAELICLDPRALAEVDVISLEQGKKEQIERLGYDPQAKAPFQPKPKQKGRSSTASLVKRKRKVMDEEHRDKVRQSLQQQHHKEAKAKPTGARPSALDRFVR
UniProt Q9BZI7, sequence (Q9BZI7 whole entry, looked up): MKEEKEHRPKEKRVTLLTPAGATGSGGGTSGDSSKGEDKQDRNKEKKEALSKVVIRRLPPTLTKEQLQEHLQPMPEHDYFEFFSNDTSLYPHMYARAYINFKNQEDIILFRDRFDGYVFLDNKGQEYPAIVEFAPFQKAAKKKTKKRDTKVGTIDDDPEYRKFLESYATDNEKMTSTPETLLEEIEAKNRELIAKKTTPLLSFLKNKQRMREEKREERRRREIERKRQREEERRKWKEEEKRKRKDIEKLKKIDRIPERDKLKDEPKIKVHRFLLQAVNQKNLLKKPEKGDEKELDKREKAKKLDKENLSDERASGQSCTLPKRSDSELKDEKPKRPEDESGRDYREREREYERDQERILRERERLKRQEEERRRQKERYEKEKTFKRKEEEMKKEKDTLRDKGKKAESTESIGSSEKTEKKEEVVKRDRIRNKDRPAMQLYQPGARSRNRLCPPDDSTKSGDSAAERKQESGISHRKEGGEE
UniProt O60763, sequence (O60763 whole entry, looked up): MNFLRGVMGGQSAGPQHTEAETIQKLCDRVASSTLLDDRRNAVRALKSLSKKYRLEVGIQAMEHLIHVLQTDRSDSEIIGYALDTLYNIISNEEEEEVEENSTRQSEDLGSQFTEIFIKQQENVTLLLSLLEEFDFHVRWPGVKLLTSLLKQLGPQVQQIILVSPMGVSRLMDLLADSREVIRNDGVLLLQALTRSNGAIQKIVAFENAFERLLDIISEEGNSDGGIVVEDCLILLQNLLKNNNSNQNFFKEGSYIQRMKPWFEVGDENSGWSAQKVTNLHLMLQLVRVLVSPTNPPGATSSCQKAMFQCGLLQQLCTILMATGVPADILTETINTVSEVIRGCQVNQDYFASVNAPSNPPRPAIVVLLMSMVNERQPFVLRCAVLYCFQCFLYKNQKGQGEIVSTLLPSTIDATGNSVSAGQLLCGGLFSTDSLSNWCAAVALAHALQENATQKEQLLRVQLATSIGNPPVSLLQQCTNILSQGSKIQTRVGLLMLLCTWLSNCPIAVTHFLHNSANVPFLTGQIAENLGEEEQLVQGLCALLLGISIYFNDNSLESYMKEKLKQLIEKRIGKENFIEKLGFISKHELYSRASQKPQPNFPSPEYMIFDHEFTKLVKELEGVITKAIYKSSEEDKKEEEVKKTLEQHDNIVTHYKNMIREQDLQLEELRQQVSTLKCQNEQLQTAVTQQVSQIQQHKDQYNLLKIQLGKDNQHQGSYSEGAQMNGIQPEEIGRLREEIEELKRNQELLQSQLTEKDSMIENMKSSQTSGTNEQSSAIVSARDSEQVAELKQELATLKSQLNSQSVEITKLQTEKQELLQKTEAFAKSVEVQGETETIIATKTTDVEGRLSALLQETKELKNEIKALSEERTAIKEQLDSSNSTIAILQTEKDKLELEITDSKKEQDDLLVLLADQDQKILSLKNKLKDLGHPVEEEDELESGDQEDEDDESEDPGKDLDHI
UniProt Q53S58, sequence (Q53S58 whole entry, looked up): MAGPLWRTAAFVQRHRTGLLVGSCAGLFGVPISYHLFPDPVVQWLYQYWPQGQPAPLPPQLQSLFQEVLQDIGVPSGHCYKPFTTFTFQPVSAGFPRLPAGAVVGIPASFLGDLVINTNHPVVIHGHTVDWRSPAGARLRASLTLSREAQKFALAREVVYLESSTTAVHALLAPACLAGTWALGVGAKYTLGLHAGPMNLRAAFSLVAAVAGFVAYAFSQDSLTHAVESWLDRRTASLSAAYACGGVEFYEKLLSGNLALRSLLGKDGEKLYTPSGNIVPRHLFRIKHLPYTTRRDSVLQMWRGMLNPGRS
UniProt O95155, sequence (O95155 whole entry, looked up): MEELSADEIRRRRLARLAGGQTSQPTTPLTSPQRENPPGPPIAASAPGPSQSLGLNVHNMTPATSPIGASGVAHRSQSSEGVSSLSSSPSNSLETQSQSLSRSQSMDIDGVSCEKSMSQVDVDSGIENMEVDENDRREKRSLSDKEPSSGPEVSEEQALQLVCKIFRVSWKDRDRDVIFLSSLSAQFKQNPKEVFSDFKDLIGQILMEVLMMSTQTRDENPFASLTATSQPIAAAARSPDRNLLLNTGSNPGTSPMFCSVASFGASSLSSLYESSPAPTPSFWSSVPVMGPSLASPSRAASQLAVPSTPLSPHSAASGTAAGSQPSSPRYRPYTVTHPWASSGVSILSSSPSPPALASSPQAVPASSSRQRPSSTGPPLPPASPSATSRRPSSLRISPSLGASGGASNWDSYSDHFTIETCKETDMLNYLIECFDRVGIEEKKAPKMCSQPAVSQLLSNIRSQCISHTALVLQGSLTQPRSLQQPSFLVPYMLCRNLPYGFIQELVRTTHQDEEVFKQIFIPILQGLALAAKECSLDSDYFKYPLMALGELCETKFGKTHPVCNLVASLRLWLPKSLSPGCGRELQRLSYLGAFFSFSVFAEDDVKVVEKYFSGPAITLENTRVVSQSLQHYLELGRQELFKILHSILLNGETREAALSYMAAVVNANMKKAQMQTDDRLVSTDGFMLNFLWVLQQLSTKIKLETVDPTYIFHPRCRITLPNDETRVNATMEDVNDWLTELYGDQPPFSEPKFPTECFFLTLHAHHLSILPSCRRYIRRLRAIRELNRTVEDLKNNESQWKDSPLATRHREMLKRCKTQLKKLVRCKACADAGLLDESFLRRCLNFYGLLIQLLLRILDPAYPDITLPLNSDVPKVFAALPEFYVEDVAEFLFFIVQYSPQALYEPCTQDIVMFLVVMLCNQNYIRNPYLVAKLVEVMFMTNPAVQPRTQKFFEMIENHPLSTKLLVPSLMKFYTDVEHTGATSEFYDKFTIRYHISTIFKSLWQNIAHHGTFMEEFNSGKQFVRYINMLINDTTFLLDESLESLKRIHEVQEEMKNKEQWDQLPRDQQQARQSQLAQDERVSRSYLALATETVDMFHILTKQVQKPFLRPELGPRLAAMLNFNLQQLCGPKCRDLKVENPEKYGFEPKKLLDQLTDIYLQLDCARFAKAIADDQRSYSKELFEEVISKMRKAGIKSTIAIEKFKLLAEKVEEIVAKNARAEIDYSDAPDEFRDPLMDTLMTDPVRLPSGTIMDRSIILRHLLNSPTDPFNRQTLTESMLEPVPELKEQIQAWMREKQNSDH
UniProt Q8IY95, sequence (Q8IY95 whole entry, looked up): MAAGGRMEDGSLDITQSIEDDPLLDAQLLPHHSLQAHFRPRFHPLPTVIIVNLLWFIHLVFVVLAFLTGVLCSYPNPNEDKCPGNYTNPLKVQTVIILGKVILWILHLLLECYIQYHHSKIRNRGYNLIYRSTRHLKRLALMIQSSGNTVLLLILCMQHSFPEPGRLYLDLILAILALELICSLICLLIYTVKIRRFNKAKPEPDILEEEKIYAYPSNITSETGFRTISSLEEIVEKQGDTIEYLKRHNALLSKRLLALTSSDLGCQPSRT

Target | log2 fold change [1] | log2 fold change [2] | log2 fold change [3] | log2 fold change [4] | log2 fold change [5] | log2 fold change [6] | log2 fold change [7] | log2 fold change [8] | log2 fold change [9] | log2 fold change [10] | log2 fold change [11] | log2 fold change [12] | log2 fold change [13] | log2 fold change [14] | log2 fold change [15] | log2 fold change [16] | log2 fold change [17] | log2 fold change [18] | log2 fold change [19] | log2 fold change [20]
WDR46 (UniProt O15213) | -0.05 | 0.008 | -0.731 | 0.445 | -0.199 | 0.27 | 0.068 | 0.032 | 0.142 | -0.081 | 0.251 | -0.026 | -0.055 | 0.117 | 0.364 | 0.096 | -0.376 | -0.187 | 0.084 | -0.093
USO1 isoform 2 (UniProt O60763) | 0.001 | -0.031 | 0.05 | -0.068 | -0.023 | -0.062 | 0.029 | 0.052 | -0.019 | 0.012 | -0.055 | 0.036 | -0.039 | -0.024 | -0.052 | 0.032 | -0.017 | -0.003 | -0.068 | 0.032
UBE4B isoform 4 (UniProt O95155) | 0.016 | -0.013 | 0.012 | -0.015 | 0.012 | -0.048 | 0.035 | 0.019 | -0.048 | 0 | -0.003 | 0.053 | -0.051 | -0.011 | -0.069 | -0.024 | -0.019 | -0.011 | -0.024 | 0.032
TMEM177 (UniProt Q53S58) | 0.005 | 0.033 | 0.065 | 0.011 | 0.039 | 0.025 | 0.087 | 0.053 | -0.062 | -0.304 (active) | -0.123 | 0.054 | -0.001 | -0.005 | -0.045 | 0.023 | -0.019 | 0.016 | 0.004 | 0.026
UPF3B (UniProt Q9BZI7) | 0 | 0.091 | -0.63 | 0.542 | -0.125 | 0.452 | 0.071 | 0.064 | 0.295 | -0.222 | 0.108 | 0.055 | -0.15 | 0.098 | 0.143 | -0.085 | -0.225 | -0.24 | 0.106 | -0.098
UBAP2L isoform 1 (UniProt Q14157) | -0.034 | 0.077 | 0.009 | -0.008 | 0.022 | -0.007 | -0.062 | -0.056 | 0.034 | -0.026 | -0.006 | -0.043 | 0.013 | -0.134 | 0.058 | -0.056 | 0.064 | 0.034 | 0.076 | 0.07
TMEM63B (UniProt Q5T3F8) | -0.127 | 0.045 | -0.042 | -0.014 | -0.085 | -0.028 | -0.007 | 0.015 | -0.047 | -0.312 (active) | 0.013 | 0.002 | -0.008 | -0.021 | 0.026 | -0.061 | 0.006 | 0.004 | 0.008 | 0.047
TMEM192 (UniProt Q8IY95) | 0.074 | -0.45 (active) | 0.043 | 0.04 | 0.026 | 0.059 | -0.008 | -0.022 | 0.024 | -0.318 (active) | -0.148 | -0.083 | 0.019 | -0.002 | 0.109 | -0.042 | -0.034 | -0.051 | 0.051 | -0.032
